TMEM16A act = mouse TMEM16A channel activation, primary screen; 0.3% of 340,000 active; AID 623877; B-score at 10 µM; HEK293 TMEM16A/YFP-H148Q/I152L, iodide quench fluorescence; hits give low values; Q8BHY3;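 active = fluorescence-ratio B-score plate-corrected deviation score at least 3 library SD below zero, with starting fluorescence score within 5 deviations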;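 note: channel opened by trigger with iodide after compound preincubation; score built on the fluorescence ratio of max minus min over baseline; more negative score means more quench and so TMEM16A activation or potentiation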
ANO1 block = mouse TMEM16A channel inhibition, primary screen. Q8BHY3. HEK293 TMEM16A/YFP iodide influx fluorescence, ionomycin. 1.2% of 310,000 active. normalized B-score (activity score, 25-100; higher = stronger inhibition) at 10 µM;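 active = ratio plate-corrected score three or more library SD toward inhibition, starting fluorescence score within five deviations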;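 note: score derived from kinetic fluorescence span divided by baseline fluorescence per well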
GPR7 antagonist = antagonists of human GPR7 (neuropeptides B/W receptor 1); P48145; GPR7-expressing cells, fluorescence antagonist assay; inhibition, % at 4.4 µM; 1.1% of 290,000 active; AID 1861; in the data active = inhibition above about 16%, passing the limit was not always enough;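 note: cells stimulated with the agonist NPW; 0% = agonist with vehicle and 100% = vehicle without agonist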
Kir21 block = blocks the mouse Kir2.1 inward-rectifier potassium channel | B-score at 10 µM | P35561 | HEK293-Kir2.1, FluxOR thallium flux fluorescence; hits give low values | 0.85% of 310,000 active;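 active = fluorescence ratio B-score at or below minus 3 SD of library scores, with starting-brightness B-score within 2 SD, cut at about -4.2 in these data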;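 note: channel flux triggered by added potassium and thallium sulfate stimulus; B-score of peak minus minimum fluorescence over baseline after thallium stimulus; more negative B-score means stronger Kir2.1 block with less thallium influx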
CHT allo act = allosteric activators of human choline transporter CHT | Q9GZV3 | CHT-expressing cells, membrane potential dye, choline EC20; hits give high values; LV-AA mutant CHT in HEK293 cells | B-score at 10 µM | 0.49% of 310,000 active | AID 488977;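 active = initial fluorescence not abnormally high and integrated response B-score, plate-corrected, over 3 SD above library mean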
CHT block = human CHT choline transport inhibition. Q9GZV3. CHT-expressing cells, membrane potential dye, choline response; hits give low values. B-score at 10 µM. 0.86% of 310,000 active. AID 488975;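 active = B-score over 3 SD under the library average, and starting fluorescence ratio not unusually high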;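 note: choline stimulus applied at its EC90 after an EC20 pre-addition; B-score computed on integrated fluorescence ratio after choline addition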
TMEM16A reconf = reconfirmed blocker of mouse TMEM16A calcium-activated chloride channel; 39% of 2,300 active; inhibition, % at 10 µM; shares compounds with ANO1 block; HEK293 TMEM16A/YFP-H148Q, iodide quench fluorescence; ionomycin added to raise cell calcium;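 active = mean duplicate percent inhibition, scaled so buffer wells are 0 and the reference blocker 100, over three buffer SD above buffer mean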
TMEM16A Ca cntr = counter-screen for TMEM16A inhibitors: effect on calcium mobilization. shares compounds with ANO1 block. TMEM16A/YFP HEK293, Fluo4 calcium mobilization. calcium response (% of ionomycin), % at 10 µM. 2% of 2,300 active. AID 652231;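 active = duplicate-averaged calcium signal over 20% of the ionomycin maximum, relative to buffer baseline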;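 note: each well's signal is peak minus trough fluorescence divided by its pre-addition baseline; 0% = buffer wells and 100% = ionomycin wells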
Parental YFP cnt = counter-screen for TMEM16A inhibitors: effect in parental YFP-HEK293 cells | 2,300 tested, under 10 active | AID 652233 | shares compounds with ANO1 block | YFP ratio F(max-min)/F0 at 10 µM | iodide YFP quench, ionomycin;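 active = yellow fluorescent protein signal ratio exceeding the buffer control mean by over 5 SD of those controls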;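 note: ratio is mean of duplicate wells from kinetic YFP trace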
ClC-1 inh = selectivity of TMEM16A inhibitors: inhibition of rat ClC-1 chloride channel | shares compounds with ANO1 block | CHO ClC-1-YFP, iodide influx fluorescence quench; iodide control reads 0, buffer control 100 | ratio percent, % at 10 µM | 2,300 tested, under 10 active;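 active = duplicate-mean ratio percent above the mean of iodide-only control wells, which defines zero, plus 5 of their SD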;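 note: higher percent means stronger block of ClC-1 iodide influx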
Target sequence (P35524 whole entry, looked up): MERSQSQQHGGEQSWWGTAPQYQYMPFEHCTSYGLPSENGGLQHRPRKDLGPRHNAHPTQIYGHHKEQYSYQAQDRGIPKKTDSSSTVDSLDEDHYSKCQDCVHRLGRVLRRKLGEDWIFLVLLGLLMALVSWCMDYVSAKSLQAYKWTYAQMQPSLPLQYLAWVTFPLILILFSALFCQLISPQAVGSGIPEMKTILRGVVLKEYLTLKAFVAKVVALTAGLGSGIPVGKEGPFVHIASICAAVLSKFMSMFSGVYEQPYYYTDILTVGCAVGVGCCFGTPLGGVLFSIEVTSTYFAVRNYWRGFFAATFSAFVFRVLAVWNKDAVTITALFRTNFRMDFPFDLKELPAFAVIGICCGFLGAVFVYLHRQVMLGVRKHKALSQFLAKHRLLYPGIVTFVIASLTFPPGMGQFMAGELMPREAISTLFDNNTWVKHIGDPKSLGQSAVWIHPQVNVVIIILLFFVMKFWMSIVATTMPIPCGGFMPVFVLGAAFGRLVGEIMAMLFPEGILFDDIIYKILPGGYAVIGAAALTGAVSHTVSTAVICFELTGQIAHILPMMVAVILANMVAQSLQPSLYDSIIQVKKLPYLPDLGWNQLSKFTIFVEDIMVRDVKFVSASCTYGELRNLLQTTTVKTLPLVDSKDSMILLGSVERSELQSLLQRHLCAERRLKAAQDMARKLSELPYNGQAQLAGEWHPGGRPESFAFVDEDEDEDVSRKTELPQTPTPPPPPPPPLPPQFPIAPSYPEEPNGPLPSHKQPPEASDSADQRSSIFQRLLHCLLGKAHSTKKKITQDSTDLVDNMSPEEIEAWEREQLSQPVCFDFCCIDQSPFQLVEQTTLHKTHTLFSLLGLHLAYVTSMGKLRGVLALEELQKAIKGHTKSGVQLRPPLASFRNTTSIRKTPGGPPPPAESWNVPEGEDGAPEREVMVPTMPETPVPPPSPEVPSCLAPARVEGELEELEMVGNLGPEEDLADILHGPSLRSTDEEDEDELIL
* hit, by the source's call. Rows were chosen to be rich in hits. Some 3.7% of all compounds tested hit in one or more screens of this group.

For COc1cc(-c2nnc(-c3cccnc3)o2)cc(OC)c1OC the results were TMEM16A act inactive, ANO1 block inactive, GPR7 antagonist -13.2, Kir21 block 0.25, CHT allo act inactive and CHT block inactive.
CCOC(=O)c1ccc(Oc2cn[nH]c2-c2ccc(O)cc2O)cc1 was read as TMEM16A act inactive, ANO1 block 25*, GPR7 antagonist 21.4, Kir21 block 0.5, CHT allo act inactive, CHT block inactive, TMEM16A reconf 43.0%*, TMEM16A Ca cntr inactive, Parental YFP cnt -1.02 and ClC-1 inh -15.0.
Cc1ccc(OCc2ccc(C(=O)N3CCCC3)o2)cc1C was read as TMEM16A act inactive, ANO1 block 25*, GPR7 antagonist 6.9, Kir21 block -0.04, CHT allo act inactive, CHT block inactive, TMEM16A reconf inactive, TMEM16A Ca cntr inactive, Parental YFP cnt -1.23 and ClC-1 inh -14.5.
Fc1cccc(Cl)c1-c1nnc2ccc3ccccc3n12 was read as TMEM16A act inactive, ANO1 block 25*, GPR7 antagonist -10.6, Kir21 block -2.14, CHT allo act inactive, CHT block inactive, TMEM16A reconf inactive, TMEM16A Ca cntr inactive, Parental YFP cnt -0.898 and ClC-1 inh -10.0.
FC(F)Sc1ccc(N=C2NN=C(c3ccc4c(c3)OCCO4)CS2)cc1 was read as TMEM16A act inactive, ANO1 block inactive, GPR7 antagonist -4.0, Kir21 block 1.05, CHT allo act inactive and CHT block inactive.
Screening CCN(CC)S(=O)(=O)c1ccc(N2CC(C(=O)NC3(C)CCS(=O)(=O)C3)CC2=O)cc1 (stereo unspecified) returned TMEM16A act inactive.
For CCC1C(=O)NCCN1C(=O)c1ccc(OC)c(OC2CCN(C(C)=O)CC2)c1 (stereo unspecified) the results were TMEM16A act inactive, ANO1 block inactive, GPR7 antagonist -11.8, Kir21 block -0.02, CHT allo act inactive and CHT block inactive.
CC(C)c1noc2ncc(C(=O)c3cc(Cl)cc(Cl)c3O)cc12 was read as TMEM16A act inactive, ANO1 block 25*, GPR7 antagonist -7.7, Kir21 block -0.94, CHT allo act inactive, CHT block inactive, TMEM16A reconf 32.5%*, TMEM16A Ca cntr inactive, Parental YFP cnt -0.882 and ClC-1 inh -3.5.
For O=C(O)c1ccccc1N/N=C/c1cc(Br)cc(Br)c1O the results were TMEM16A act inactive, ANO1 block 25*, GPR7 antagonist -4.7, Kir21 block -0.77, CHT allo act inactive, CHT block inactive, TMEM16A reconf 78.5%*, TMEM16A Ca cntr inactive, Parental YFP cnt -1.04 and ClC-1 inh -21.0.
For Nc1c(C(=O)c2ccc(Cl)cc2)sc2nsc(SCCN3CCOCC3)c12 the results were TMEM16A act inactive, ANO1 block inactive, GPR7 antagonist 15.7, Kir21 block -0.73, CHT allo act inactive and CHT block inactive.
`Cc1cc(O)c(C2=Nc3ccccc3SC(c3ccc(Cl)cc3)C2)c(=O)o1` (stereo unspecified) gave TMEM16A act inactive, ANO1 block inactive, GPR7 antagonist -4.3, Kir21 block -0.09, CHT allo act inactive and CHT block inactive.

Assay outcomes as filed in PubChem.
